Test results: ChEMBL document CHEMBL3988442, “University of Dundee, Small-Polar-MMV Screening Library” (2021)
The whole screen tested about 48,000 compounds, of which about 13,000 (27%) showed an effect of 50% or more. Some of the results follow.

test system: Wolbachia pipientis; assay: Anti-Wolbachia Cell-Based Screen; assay type: functional; set-up: scale not given: in the data most compounds retested in dose-response had high values; conditions: 5 µM

| SMILES | Percent Effect [%] |
| --- | --- |
| CN1CCn2c(-c3ccccc3)cnc2C12CCN(CC1CC1)CC2.O=C(O)C(F)(F)F.O=C(O)C(F)(F)F.O=C(O)C(F)(F)F | -7.532 |
| N#CCCN(Cc1ccco1)C(=O)COC1CCCCC1 | 5.394 |
| Cc1ccc(NC(=O)c2ccc(=O)n(CC(=O)Nc3nccs3)n2)cc1 | 101.8 |
| COc1c(C2CCCN2c2ncnc3c2CCC3)c(C)nn1C (stereo not drawn) | -10.62 |
| Cc1cccc(C(=O)N2CCCC2c2c(C)n[nH]c2C)c1 (stereo not drawn) | 0.2093 |
| COc1ccc(CN(C(=O)C2CCCS2)c2ccncc2)cc1 (stereo not drawn) | -11.82 |
| C[C@@H]1CN(C2(C(=O)N3CC[C@H](O)C3)Cc3ccccc3C2)C[C@H](C)O1 | 3.055 |
| CCCc1cc(N2CCC(NC3CCOCC3)CC2)nc(C)n1 | 29.8 |
| CC(C)CC(NCc1ccsc1)c1ccccn1 (stereo not drawn) | 110.4 |
| Cc1cnc(CNC(=O)C[C@@H]2COC[C@H]3CN(C4CCC4)C[C@@H]23)cn1 | -2.895 |
| COc1ccc(-n2ccnc2-c2cnc(N(C)C)nc2)cc1OC | -6.365 |
| COC(=O)N1CCC(c2nnc(Cn3ccnc3)n2C)CC1 | 110.5 |
| COc1c(C2CCCN2C(=O)c2cnccn2)c(C)nn1C (stereo not drawn) | 114.6 |
| Cc1cc2n(n1)CC(CNC1CCN(C3CC3)CC1)CN2 (stereo not drawn) | -6.962 |
| CC(C)(C)n1cc(CNC2CCN(C(=O)c3ccco3)CC2)cn1 | -4.791 |
| CN(C[C@@H]1CCC[C@@H]2CN(c3ncccn3)C[C@@H]21)C1CC1.O=C(O)C(F)(F)F | 9.93 |
| CSc1ccc2cc(CN(C)CCO)c(=O)[nH]c2c1 | -7.247 |
| CCc1c(C(=O)N2CCN(c3ncccn3)CC2)cnn1C(C)(C)C | 6.599 |
| CC1=Nc2c(c(O)nn2C2CCOCC2)C(c2cccnc2)S1 (stereo not drawn) | 111.6 |
| CC(C)c1nc(C2CCCN(c3cnc4ccccc4n3)C2)no1 (stereo not drawn) | 3.044 |
| Cc1[nH]c2ccccc2c1-c1ccnc(NCCN2CCCCC2)n1 | 107.1 |
| Cc1nc(SC2CCN(c3sccc3C#N)C2=O)oc1C (stereo not drawn) | 85.81 |
| COc1ccccc1CC(NC(=O)N1CCC[C@@H]1CO)C(C)C (stereo partly drawn) | -5.452 |
| c1cc(NCc2cscn2)cc(OCCN2CCCCC2)c1 | 8.828 |

| SMILES | Percent Effect [%] |
| --- | --- |
| CCN(Cc1cccc(F)c1)S(=O)(=O)N1CCOCC1 | -36.14 |
| COC(=O)CCN(CC1CCCO1)C(=O)Cc1ccc(OC)c(OC)c1 (stereo not drawn) | 2.857 |
| O=C(O)C(F)(F)F.O=C(c1cscn1)N1CC[C@@H]2[C@@H]1CCN2C1CCOC1 (stereo partly drawn) | 99.27 |
| CC(C)C(NC(=O)NCC1(CO)CC1)c1nnc2n1CCC2 (stereo not drawn) | 14.94 |
| Cc1ccc(-c2nc(CNc3ccc(C(N)=O)c(C)c3)cs2)o1 | 16.54 |
| Cc1ccoc1C(=O)N(CCN(C)C)Cc1ccccn1 | -10.81 |
| Cc1nsc(NCCNS(=O)(=O)c2ccccc2)n1 | -9.26 |
| CCC(NC(=O)c1cc(CC(C)C)nn1C)c1cc(C)ccn1 (stereo not drawn) | 6.008 |
| Cc1cc(C(=O)NCC(F)(F)F)c2c(C3CCNCC3)noc2n1 | 137.6 |
| O=C(CSCc1ccncc1)NCC1CCN(C2CC2)C1 (stereo not drawn) | 13.02 |
| COCc1nc2n(n1)CCCC2Nc1nc(C(C)C)ns1 (stereo not drawn) | -13.74 |
| O=C([C@@H]1C[C@@H]2CCN(Cc3ccco3)C[C@H]2O1)N1CCCO1 | -6.348 |
| CN(C)C(=O)CN1CCOCC2(C1)CN(c1ncc(F)cn1)CCO2.O=C(O)C(F)(F)F (stereo not drawn) | 98.39 |
| CCS(=O)(=O)N1CC[C@@H]2[C@H](CC1)N(CC(C)C)CCS2(=O)=O.O=C(O)C(F)(F)F | -5.407 |
| O=C(O)CCNC(=O)C1(c2cccc(Br)c2)CCOCC1 | -13.76 |
| COCCNc1cc(C2CCCNC2)ccn1.Cl (stereo not drawn) | 131.3 |
| CN(C)C(=O)CCS(=O)(=O)Cc1cc(Cl)c2c(c1)OCO2 | 106.6 |
| CCOC(=O)N1CCN(CC(=O)Nc2nnc(C)s2)CC1 | -13.53 |
| Cc1ccc(S(=O)(=O)Nc2c(C)nc(N3CCCC3)nc2C)cc1 | 15.76 |
| O=C1CC[C@H]2CN(Cc3cccc(F)c3)CC[C@H]2N1CCc1c[nH]cn1 | -2.492 |
| COc1ccc(Oc2ccc(CNC(=O)C3CCS(=O)(=O)C3)cn2)cc1 (stereo not drawn) | -6.307 |
| Cc1ccc2c(c1)c(CNC(C)Cn1nc(C)cc1C)nn2C (stereo not drawn) | 8.057 |
| Nc1ncc2c(n1)CN(C1CCCC1)C2=O | -0.5678 |
| c1ccc(CCCN2CCCC(Nc3cnc4ccccc4n3)C2)cc1 (stereo not drawn) | 45.74 |
